In PubChem BioAssay one finds composite z-score and z-score data, which are given here for 4 compounds.

In assay [1] the test system is Wnt5a (protein binding on small-molecule microarray). The assay can be described thus: small molecules binding Wnt5a protein – biophysical, small-molecule microarray, 635/667 nm fluorescence, primary screen (AID 1142).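 Note: fluorescence read at 667 nm with signal to noise per printed feature.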 Particulars: 635 nm fluorescence, higher = more signal.
Assay [2] can be described thus: ATP-based viability of Huh7 replicon cells – cell-based, CellTiter-Glo luminescence, basal, 48 h, cytotoxicity control for HCV replication inhibitor project, primary screen (AID 1143).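 Note: Huh7 hepatoma cells carrying a hepatitis C replication reporter with no stimulus; test concentration not given here.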 Particulars: higher = more signal, called active from +8 up or from −8 down. (A replicon is a self-replicating genome or part of one, used to study replication in cells.)
A short description of assay [3]: Pseudomonas biofilm growth suppression – PAO1 strain, BacTiter-Glo luminescence, LB-PBS, primary screen (AID 1144). Particulars: P. aeruginosa PAO1 biofilm, 12 h, higher = more signal.
The nature of assay [4]: basal CRE-LacZ reporter activity in PC12 – cell-based, unstimulated, primary screen (AID 1145). Particulars: no forskolin, luminescence, 4.5 h, higher = more signal, called active from +8 up or from −8 down.
A short description of assay [5]: forskolin-driven CRE-LacZ activity in PC12 – cell-based, CRE-LacZ reporter, forskolin-stimulated, primary screen (AID 1146).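 Note: PC12 cells with 6xCRE LacZ reporter stimulated by forskolin 10 µM; beta-galactosidase reporter signal reflecting CREB driven transcription.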 Particulars: luminescence, 4.5 h, higher = more signal, called active from +8 up or from −8 down.
The target of assay [6] is Streptavidin (Streptomyces avidinii) (UniProt P22629). The assay can be described thus: compounds binding control protein streptavidin – biophysical, small-molecule microarray, 635/667 nm fluorescence, artefact control for SMM compound annotation, primary screen (AID 1147).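 Note: signal reflects streptavidin binding to arrayed compounds as a control protein.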 Particulars: higher = more signal.
Assay [7] in a line: probe aInhba binding on compound microarray – biochemical, small-molecule microarray, 635/667 nm fluorescence, primary screen (AID 1148).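 Note: score merges 667nm spot fluorescence with signal-to-noise for antibody binding to printed compounds.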 Particulars: higher = more signal.
The target of assay [8] is Torsin-1A (Homo sapiens) (UniProt O14656). Briefly: TOR1A wild-type binding on microarray – cell lysate, small-molecule microarray, lysate, 635/667 nm, primary screen (AID 1149). Particulars: COS7 hTOR1A-WT lysate, 635 nm fluorescence, higher = more signal.
For assay [9] the target is unchanged. Briefly: torsin A mutant lysate binding on microarrays – cell lysate, small-molecule microarray, COS7 lysate, 635/667 nm fluorescence, primary screen (AID 1150).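 Note: score pools 667 nm emission and signal to noise measuring lysate protein binding.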 Particulars: COS7 hTOR1A mutant lysate, 635 nm fluorescence, higher = more signal.
Assay [10] has as its system Sonic hedgehog protein (Shh). Briefly: Sonic hedgehog microarray binding compounds – biochemical, small-molecule microarray, 635/667 nm fluorescence, primary screen (AID 1151).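 Note: Shh protein binding to compounds spotted on small-molecule microarray slides; score combines spot fluorescence intensity with signal-to-noise across triplicate slides.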 Particulars: 635 nm fluorescence, higher = more signal.
The nature of assay [11]: optical density shifts of acrAB sulA E. coli – strain DRC41, OD650, 48 h, E. coli filamentation inducer project, primary screen (AID 1152).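 Note: E. coli MC1000 strain DRC41 lacking acrAB efflux pump and sulA.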 Particulars: higher = more signal, called active from +8 up or from −8 down.
Assay [12] can be described thus: probe aLefty1 binding on compound microarray – biochemical, small-molecule microarray, 635/667 nm fluorescence, primary screen (AID 1153).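 Note: score merges spot fluorescence with signal-to-noise ratio from the scanned slide images.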 Particulars: higher = more signal.
The nature of assay [13]: plasmodial surface anion channel blockers, osmotic lysis – cell-based, P. falciparum Indochina, OD700, 1 h, primary screen (AID 1154). Particulars: P. falciparum Indochina infected RBC osmotic lysis, higher = more signal, called active from +8 up or from −8 down.
A short description of assay [14]: plasmodial surface anion channel blockers, osmotic lysis – cell-based, P. falciparum Indochina, OD700, 2 h, primary screen (AID 1155).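 Note: lysis reports solute entry through the parasite surface anion channel PSAC.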 Particulars: P. falciparum Indochina infected erythrocytes, higher = more signal, called active from +8 up or from −8 down.
Assay [15] in a line: changes in parasitized red cell lysis, either direction – P. falciparum Indochina, OD700, 3 h, PSAC antagonist project, primary screen (AID 1156). Particulars: P. falciparum-infected erythrocytes, osmotic lysis, higher = more signal, called active from +8 up or from −8 down.
A short description of assay [16]: plasmodial surface anion channel blockers, osmotic lysis – cell-based, P. falciparum Indochina, OD700, 18 h, primary screen (AID 1157). Particulars: P. falciparum Indochina infected erythrocytes, osmotic lysis OD700, 18 h; higher = more signal, called active from +8 up or from −8 down.
Assay [17] is described as follows: S6 kinase pathway phospho-S6 level changes – cell-based, A549, cytoblot, luminescence, serum-stimulated, primary screen (AID 1158).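 Note: serum-stimulated A549 lung adenocarcinoma cells; signal is phosphorylated S6 detected by cytoblot immunostaining with HRP secondary.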 Particulars: 5 h, higher = more signal.
Assay [18] has as its target NADPH oxidase 2 (Homo sapiens) (UniProt P04839). The assay can be described thus: compounds shifting NOX2 Amplex Red fluorescence – cell-based, HEK293-NOX2, PMA-stimulated, NOX inhibitor project, primary screen (AID 1159). Note: test concentration not given here. Particulars: 45 min, higher = more signal, called active from +8 up or from −8 down.
In assay [19] the target is NADPH oxidase 4 (Homo sapiens) (UniProt Q9NPH5). The assay can be described thus: compounds shifting NOX4 Amplex Red fluorescence – cell-based, HEK293-NOX4, tetracycline-induced, NOX inhibitor project, primary screen (AID 1160). Particulars: HEK293-NOX4, Amplex Red H2O2 fluorescence, 45 min; higher = more signal, called active from +8 up or from −8 down.
For assay [20], the target named is NADPH oxidase 5 (Homo sapiens) (UniProt Q96PH1). Briefly: compounds shifting NOX5 Amplex Red fluorescence – cell-based, HEK293-NOX5, NOX inhibitor project, primary screen (AID 1161). Particulars: HEK293-NOX5, ionomycin, 45 min, higher = more signal.

The source made the active and inactive calls. Unless noted, the rule behind the calls is not given here.

Sequence of NADPH oxidase 5 (Homo sapiens) (Q96PH1 whole entry, looked up): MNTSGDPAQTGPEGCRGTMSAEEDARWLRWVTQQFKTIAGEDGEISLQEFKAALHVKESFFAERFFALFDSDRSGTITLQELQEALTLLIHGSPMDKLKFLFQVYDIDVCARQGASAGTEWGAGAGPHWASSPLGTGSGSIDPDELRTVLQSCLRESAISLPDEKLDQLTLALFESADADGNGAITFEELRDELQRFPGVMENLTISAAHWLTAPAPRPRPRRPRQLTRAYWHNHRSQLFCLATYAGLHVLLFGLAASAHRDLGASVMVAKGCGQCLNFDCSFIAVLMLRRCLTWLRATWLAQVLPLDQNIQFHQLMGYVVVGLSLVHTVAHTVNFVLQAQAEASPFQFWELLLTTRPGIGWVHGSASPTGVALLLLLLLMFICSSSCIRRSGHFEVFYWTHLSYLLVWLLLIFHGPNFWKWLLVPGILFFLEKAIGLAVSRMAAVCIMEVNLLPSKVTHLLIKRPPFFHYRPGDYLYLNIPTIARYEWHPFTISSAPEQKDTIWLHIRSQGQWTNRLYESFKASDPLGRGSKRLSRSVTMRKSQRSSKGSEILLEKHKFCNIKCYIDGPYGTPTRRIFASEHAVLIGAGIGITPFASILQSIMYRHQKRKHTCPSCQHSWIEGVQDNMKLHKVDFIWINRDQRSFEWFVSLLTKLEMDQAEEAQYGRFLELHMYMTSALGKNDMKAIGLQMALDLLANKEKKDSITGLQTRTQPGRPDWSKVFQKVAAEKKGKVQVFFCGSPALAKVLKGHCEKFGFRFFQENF
Sequence of Torsin-1A (Homo sapiens) (O14656 whole entry, looked up): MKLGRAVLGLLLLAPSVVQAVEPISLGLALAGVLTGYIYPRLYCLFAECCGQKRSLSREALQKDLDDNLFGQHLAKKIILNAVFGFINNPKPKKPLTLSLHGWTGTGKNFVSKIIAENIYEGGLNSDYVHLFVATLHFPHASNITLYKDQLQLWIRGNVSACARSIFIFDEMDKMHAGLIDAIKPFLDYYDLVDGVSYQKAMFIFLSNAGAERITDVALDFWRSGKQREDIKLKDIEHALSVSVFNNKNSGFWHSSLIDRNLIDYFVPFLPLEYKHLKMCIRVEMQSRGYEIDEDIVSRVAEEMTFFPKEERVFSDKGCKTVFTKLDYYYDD
Sequence of NADPH oxidase 4 (Homo sapiens) (Q9NPH5 whole entry, looked up): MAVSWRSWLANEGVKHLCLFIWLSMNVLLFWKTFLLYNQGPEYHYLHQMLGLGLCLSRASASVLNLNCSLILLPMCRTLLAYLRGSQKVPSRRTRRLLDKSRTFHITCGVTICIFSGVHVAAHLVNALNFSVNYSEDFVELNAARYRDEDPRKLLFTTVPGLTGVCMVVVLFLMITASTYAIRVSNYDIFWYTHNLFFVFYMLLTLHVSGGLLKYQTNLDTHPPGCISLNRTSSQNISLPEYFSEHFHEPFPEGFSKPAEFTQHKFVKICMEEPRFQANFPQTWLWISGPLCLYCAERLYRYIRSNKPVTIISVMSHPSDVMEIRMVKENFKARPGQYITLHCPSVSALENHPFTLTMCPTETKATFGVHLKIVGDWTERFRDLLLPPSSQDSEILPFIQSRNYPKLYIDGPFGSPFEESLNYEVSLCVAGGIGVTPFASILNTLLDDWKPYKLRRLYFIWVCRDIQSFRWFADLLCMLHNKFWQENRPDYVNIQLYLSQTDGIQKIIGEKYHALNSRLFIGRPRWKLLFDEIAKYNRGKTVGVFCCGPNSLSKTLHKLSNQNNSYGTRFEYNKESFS
Sequence of NADPH oxidase 2 (Homo sapiens) (P04839 whole entry, looked up): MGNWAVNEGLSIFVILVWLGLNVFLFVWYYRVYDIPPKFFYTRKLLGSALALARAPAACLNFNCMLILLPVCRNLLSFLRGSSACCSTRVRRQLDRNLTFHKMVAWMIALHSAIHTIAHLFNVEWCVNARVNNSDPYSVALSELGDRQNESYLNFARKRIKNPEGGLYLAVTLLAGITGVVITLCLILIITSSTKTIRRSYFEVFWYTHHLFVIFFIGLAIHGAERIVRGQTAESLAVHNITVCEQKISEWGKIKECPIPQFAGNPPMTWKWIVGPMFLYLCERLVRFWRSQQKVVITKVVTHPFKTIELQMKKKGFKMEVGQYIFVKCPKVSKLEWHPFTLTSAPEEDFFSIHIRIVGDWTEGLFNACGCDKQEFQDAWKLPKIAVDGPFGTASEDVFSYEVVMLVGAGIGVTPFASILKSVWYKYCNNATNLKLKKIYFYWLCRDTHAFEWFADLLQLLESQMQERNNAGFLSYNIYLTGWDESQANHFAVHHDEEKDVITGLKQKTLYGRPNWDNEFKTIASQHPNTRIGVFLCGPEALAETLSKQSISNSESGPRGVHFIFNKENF
Sequence of Streptavidin (Streptomyces avidinii) (P22629 whole entry, looked up): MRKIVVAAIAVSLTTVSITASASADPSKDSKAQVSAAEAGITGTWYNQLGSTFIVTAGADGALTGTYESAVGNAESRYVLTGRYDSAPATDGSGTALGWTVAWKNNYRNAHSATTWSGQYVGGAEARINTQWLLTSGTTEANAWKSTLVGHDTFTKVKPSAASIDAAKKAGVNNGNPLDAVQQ

Turning to `COCCCNC(=O)[C@]1(Cc2ccccc2N=[N+]=[N-])N=C(c2ccc(OCCCO)cc2)O[C@@H]1c1ccccc1`, the composite z-score in assay [1] is 0.637; in assay [6], 1.58; in assay [7] it was 0.974; with Torsin-1A (Homo sapiens) [8], 0.303; with Torsin-1A (Homo sapiens) [9], 1.09; in assay [10] it was -0.223. For the same compound, the composite z-score in assay [12] was 0.749. Further, the z-score in assay [2] was -3.94 (inactive); in assay [3] it was 0.542 (inactive); in assay [4], 1.76 (inactive); in [5], -1.66 (inactive); in assay [11], -0.112 (inactive); in assay [13], 28.8 (active). For the same compound, the z-score was 22.5 (active) in assay [14]; 2.38 (inactive) in assay [15]; 3.2 (inactive) in assay [16]; 0.008 in assay [17]; -2.28 (inactive) in assay [18]; 0.471 (inactive) in [19]. Besides, the z-score in [20] stood at 0.124.

With `O=C1O[C@@H](c2ccccc2)[C@@H](c2ccccc2)N2[C@@H](c3ccccc3OCCO)[C@]3(C(=O)Nc4ccc(C#CC5(O)CCCCCC5)cc43)[C@@H](C(=O)N3CCCCCCC3)[C@H]12`, the composite z-score was 2.35 in assay [1]; 2.41 in assay [6]; 2.16 in [7]; 3.29 with Torsin-1A (Homo sapiens) [8]; 3.08 in the assay with Torsin-1A (Homo sapiens) [9]; 2.06 in assay [10]. Further, the composite z-score in assay [12] is 3.07. The z-score is -5.6 (inactive) in assay [2]; -0.349 (inactive) in [3]; -0.168 (inactive) in assay [4]; 0.306 (inactive) in [5]; 0.177 (inactive) in assay [11]; 1.14 (inactive) in [13]. The z-score was -0.256 (inactive) in assay [14]; 0.786 (inactive) in assay [15]; -1.64 (inactive) in [16]; 1.76 in assay [17]; -0.21 (inactive) in assay [18]; -0.596 (inactive) in [19]. For the same compound, the z-score in assay [20] is 0.147.

In the case of `COC(=O)[C@@]1(Cc2ccc(OC)cc2)[C@@H]2[C@@H](CC(=O)[C@H]2CC(=O)C(=O)N(C)C)CN1C(=O)c1ccccc1`, the composite z-score in assay [1] is 2.06; in [6], 1.79; in assay [7] it was 1.83; in the assay with Torsin-1A (Homo sapiens) [8], -0.0909; with Torsin-1A (Homo sapiens) [9], 0.452; in assay [10], 0.326. The composite z-score in assay [12] amounted to 2.12. The z-score in assay [2] is -3.89 (inactive); in [3], 0.327 (inactive); in assay [4], 0.39 (inactive); in assay [5], 0.247 (inactive); in [11], -0.715 (inactive); in assay [13], 2.94 (inactive). The z-score is 1.08 (inactive) in [14]; 0.63 (inactive) in assay [15]; 1.45 (inactive) in assay [16]; 0.58 in assay [17]; 0.337 (inactive) in assay [18]; 0.898 (inactive) in assay [19]. Besides, the z-score in assay [20] was determined as 0.427.

For the compound `COCCCNC(=O)[C@@]1(c2ccc([N+](=O)[O-])cc2)CC(=O)N(C2CCCCC2)[C@@H]1c1ccc(CO)cc1I`, the composite z-score was 0.0398 in [1]; -0.16 in assay [6]; 0.0575 in assay [7]; 0.95 in the assay with Torsin-1A (Homo sapiens) [8]; 1.39 with Torsin-1A (Homo sapiens) [9]; 1.81 in assay [10]. In [12], the composite z-score was -0.208. Besides, the z-score is -3.87 (inactive) in assay [2]; 0.239 (inactive) in assay [3]; 0.414 (inactive) in assay [4]; -0.543 (inactive) in assay [5]; 0.725 (inactive) in assay [11]; 12.6 (active) in assay [13]. Moreover, the z-score in assay [14] is 1.35 (inactive); in assay [15] it was 3.44 (inactive); in [16], 1.11 (inactive); in [17], 0.107; in assay [18] it was 1.78 (inactive); in [19], 0.381 (inactive). The z-score in [20] was 2.07.
